Reference: PubChem BioAssay AID493026 (Johns Hopkins Ion Channel Center, 2011)
The campaign covered roughly 1,000 compounds. About 150 (15%) were called active.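 How the source made its calls: active means activity change at least 3 SD of negative controls below their mean in both duplicate wells; inactive means the rest.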 This excerpt belongs to a sample that is enriched for actives.

molecular target: Potassium voltage-gated channel subfamily KQT member 1 (Homo sapiens) (UniProt P51787); assay: KCNQ1 thallium flux decrease by hits – cell-based, FluxOR thallium flux, counter-screen for KCNQ2 inhibitor project (AID 493026); details: KCNQ1-expressing cells, FluxOR thallium flux fluorescence, at 10 µM; stronger effect = lower value;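 further: CHO cells stably transfected with KCNQ1 and depolarized by potassium stimulus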;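 on activity change, negative = inhibition: peak minus minimum fluorescence over baseline after thallium addition; 0% = vehicle negative control and -100% = blank without thallium stimulus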
Sequence (P51787 whole entry, looked up): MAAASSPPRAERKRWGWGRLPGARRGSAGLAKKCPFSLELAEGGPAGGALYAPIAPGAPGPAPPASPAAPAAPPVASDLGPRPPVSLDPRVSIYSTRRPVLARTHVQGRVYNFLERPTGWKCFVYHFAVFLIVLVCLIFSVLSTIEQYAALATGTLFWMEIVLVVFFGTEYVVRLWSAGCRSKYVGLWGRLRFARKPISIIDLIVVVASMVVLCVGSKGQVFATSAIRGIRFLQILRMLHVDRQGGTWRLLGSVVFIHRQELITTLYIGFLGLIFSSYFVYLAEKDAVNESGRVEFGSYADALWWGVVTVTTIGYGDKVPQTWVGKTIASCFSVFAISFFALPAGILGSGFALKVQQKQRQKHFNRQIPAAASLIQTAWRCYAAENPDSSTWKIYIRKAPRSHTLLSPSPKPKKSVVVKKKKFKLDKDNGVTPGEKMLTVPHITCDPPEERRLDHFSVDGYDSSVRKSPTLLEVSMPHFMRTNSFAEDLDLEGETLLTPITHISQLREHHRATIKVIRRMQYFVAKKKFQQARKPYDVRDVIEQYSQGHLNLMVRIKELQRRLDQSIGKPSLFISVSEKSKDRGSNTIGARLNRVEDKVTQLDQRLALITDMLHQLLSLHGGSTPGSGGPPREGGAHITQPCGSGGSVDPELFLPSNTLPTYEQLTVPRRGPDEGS

Row | Structure (SMILES) | activity change, negative = inhibition
1 | CC(NC(=S)NNS(=O)(=O)c1ccc(C(C)(C)C)cc1)c1ccccc1 (stereo unspecified) | inactive
2 | CN(Cc1ccccc1F)C(=O)C(Cc1ccccc1)NC(=O)c1ccccc1 (stereo unspecified) | inactive
3 | Cc1ccccc1C(=O)Nc1ccccc1Sc1ccccc1 | inactive
4 | CCc1ccc2ncc(C(=O)c3ccccc3)c(N3CCOCC3)c2c1 | inactive
5 | CCc1ccc(-c2nn(-c3ccccc3)cc2CSC(=N)N)cc1 | -39.5% (active)
6 | Cc1ccc(C(C)C)cc1OCC(=O)Nc1ccccc1N1CCCC1 | inactive
7 | CC(C)N(C(=O)CSc1nc(COc2ccccc2)nc2ccccc12)C(C)C | -44% (active)
8 | COc1cccc(COc2ccc(N(C)S(=O)(=O)c3ccccc3)cc2)c1 | inactive
9 | Cc1ccc(N2C(=O)C3C(c4ccccc4)(C2=O)C3(c2ccccc2)c2ccccc2)cc1 (stereo unspecified) | inactive
10 | O=C(Nc1ccc(Cl)c(Cl)c1)N1CC=C(c2ccccc2)CC1 | inactive
11 | Cc1cccc(C(=O)OC(C)C(=O)NC2CCCc3ccccc32)c1O (stereo unspecified) | inactive
12 | CCOC(=O)C(C)Sc1nc2ccccc2c(=O)n1CC1CCCCC1 (stereo unspecified) | -33.5% (active)
13 | CC(C)[C@H](NC(=O)OCc1ccccc1)C(=O)OCc1ccccc1 | inactive
14 | CC(C)C(NC(=O)OCc1ccccc1)C(=O)OCC(=O)N1C(C)CCCC1C (stereo unspecified) | inactive
15 | C=CS(=O)c1sc(Cl)c(N2CCOCC2)c1[N+](=O)[O-] (stereo unspecified) | -35% (active)
16 | Cc1ccccc1N1CCN(CC(=O)NCc2ccc(Cl)cc2)CC1 | inactive

Row | Structure (SMILES) | activity change, negative = inhibition
17 | Cc1ccc(C(=O)c2c(NC(=O)c3ccccc3)sc(C)c2C)cc1 | inactive
18 | Cc1ccc(C2=Nc3c(ccc4ccccc34)C(c3ccncc3)=NN2)cc1 | inactive
19 | CC(C(=O)NCC1CCCCC1)N(C)Cc1cccc(Cl)c1 (stereo unspecified) | -42.5% (active)
20 | COc1ccc(CN(C)C(C)C(=O)NC2CCCc3ccccc32)cc1 (stereo unspecified) | inactive
21 | CCc1ccc(-c2cc(C(=O)NCc3ccco3)c3ccccc3n2)s1 | inactive
22 | CCOC(=O)N1CCC(N(CCOC)C(=O)Nc2ccc(C)c(C)c2)CC1 | -30.5% (active)
23 | COc1ccc(Cl)cc1NC(=O)CN(C)Cc1ccc(OC)c(OC)c1 | inactive
24 | Cc1nc2ccccc2c(-c2ccccc2)c1C(=O)c1ccccc1 | inactive
25 | CSCc1cc(N(C)C)nc(SCc2ccc(Cl)cc2Cl)n1 | inactive
26 | C=CCn1c(SCC(=O)/C(C#N)=C(\C)N)nc2sc(C)c(C)c2c1=O | inactive
27 | CCc1ccccc1NC(=O)/C(=C/c1ccccc1)c1ccccc1 | -27% (active)
28 | Fc1ccc2[nH]c3c(N4CCSCC4)ncnc3c2c1 | inactive
29 | O=C(Nc1ccccc1Cl)/C(Cl)=C(\Cl)S(=O)c1ccccc1 (stereo unspecified) | inactive
30 | O=C(OCC(=O)N(CCc1ccccc1)Cc1ccccc1)c1ccccc1[N+](=O)[O-] | inactive
31 | COC(=O)C1=C(C)N(C(C)c2ccccc2)C(=O)/C1=C\c1ccco1 (stereo unspecified) | inactive
